# Experimental data from the supplement of paper PMC12669032.
# Values without a mark were called inactive.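 The calls were made as follows: active = AUC reduced over 20% with Padj below 0.05 in at least 2 of 3 replicates; inactive = otherwise.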
# Key:
# [1] = system: Roseburia intestinalis; assay: growth AUC relative to DMSO control (median of replicates) (fraction); higher = more growth (less inhibition), active = hit call of the paper; settings: 20 µM; 24 h
# Outline: (§1)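 In round-bottom 96-well plates sealed with pierced gas-permeable seals, gut bacterial monocultures in mGAM were grown anaerobically at 37 °C from OD600 0.05 with 20 µM compound (1% DMSO). OD600 readings were taken hourly for 24 h, and the minimum OD was set to 0. Area under the growth curve was then normalised to the plate median of solvent-only wells, or to row and column medians on the industrial chemical plate. The value given is the median of three biological replicates grown on separate days.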
# [2] = system: Streptococcus salivarius; assay: as above; settings: 20 µM; 24 h
# Outline: as §1
SMILES,growth AUC [1],growth AUC [2]
O=C(O)COc1cccc(Cl)c1Cl,1.15,0.973
CCCCCCCC/C=C\CCCCCCCCCCCCC,1.07,1.03
Oc1ccc2nc(-c3cscn3)[nH]c2c1,1.03,1.07
N#CC(=NOCC1OCCO1)c1ccccc1,0.968,0.976
CCN(CC)c1nc(C)cc(=O)[nH]1,1.01,1.04
Br[C@@H]1CC[C@@H](Br)[C@@H](Br)CC[C@H](Br)[C@H](Br)CC[C@H]1Br,1.43,0.898
O=C(NC(=O)c1c(F)cccc1F)Nc1cc(C(F)(F)F)cc(C(F)(F)F)c1Cl,0.942,0.922
CC(C)(CO)C(O)(CCc1ccc(Cl)cc1)Cn1cncn1 (stereo not given),0.935,0.987
CN(C)c1ccc(N=NS(=O)(=O)[O-])cc1.[Na+],1.03,1.01
COc1cc(OC)nc(NC(=O)NS(=O)(=O)c2c(Cl)nc3ccccn23)n1,1,1.05
CCCOC(=O)NCCCN(C)C,1.02,0.967
CCOC(=O)C1CC(=O)C(=C(O)C2CC2)C(=O)C1 (stereo not given),1,0.988
CSC(=O)c1cccc2nnsc12,0.953,0.968
CC(C)(c1ccc(O)cc1)c1ccc(O)cc1,1.06,1.01
CCOCOc1ccc(C(=O)Nc2cccc(Cl)c2Cl)cc1,1,0.989
C/C=C/C(=O)Oc1c(C(C)CCCCCC)cc([N+](=O)[O-])cc1[N+](=O)[O-] (mixture of isomers),0.809,0.301 (active)
COC(=O)c1c(Cl)ccc(Cl)c1OC,0.982,1.04
C[C@@]1(c2ccccc2)NC(=O)N(Nc2ccccc2)C1=O,0.958,1.02
COc1nc(C)nc(NC(=O)NS(=O)(=O)c2ccccc2OCCCl)n1,1,0.992
CN1CCC[C@H]1c1cccnc1,0.933,0.949

SMILES,growth AUC [1],growth AUC [2]
CCOc1ccc2c(c1)C(C)=CC(C)(C)N2,1.04,1.06
COCCCNc1nc(NC(C)C)nc(SC)n1,0.995,0.969
ClC(COCC(Cl)C(Cl)(Cl)Cl)C(Cl)(Cl)Cl (stereo not given),1.01,1.02
CCCCN(C)C(=O)Nc1ccc(Cl)c(Cl)c1,0.956,0.971
Cc1cc(N(C)C)nc(Cl)n1,1.01,1.04
c1ccc2cc3c(ccc4ccccc43)cc2c1,1.01,0.962
CCCOC(=O)c1ccc(C(=O)OCCC)nc1,0.977,0.996
Cc1c(Br)c2ccc(F)cc2n1S(=O)(=O)c1ncn(S(=O)(=O)N(C)C)n1,1.06,1.06
CCSc1nc(NC(C)C)nc(NC(C)C)n1,0.96,0.999
NC(=O)c1c(Cl)cccc1Cl,0.906,0.991
Cn1cc(C(=O)Nc2ccccc2-c2cc(F)c(F)c(F)c2)c(C(F)F)n1,0.997,0.966
O=C(Oc1ccccc1)n1c(C(F)(F)F)nc2cc(Cl)c(Cl)cc21,0.797 (active),0.342 (active)
S=C([S-])NCCNC(=S)[S-].[Zn+2],0.975,0.97
Cc1ccc(C(C)NC(=O)[C@@H](NC(=O)OC(C)C)C(C)C)cc1 (stereo not given in full),0.956,0.963
[S],0.952,0.997
C#CCN(C)c1c(C#N)cnn1-c1nn2c(c1Cl)CCCC2,1.02,1.03
CC(C)N(C(=O)C(=O)O)c1ccc(F)cc1,0.998,1.05
O=C(O)[C@@H](S)[C@@H](S)C(=O)O,1,0.997
CP(=O)(O)CCC(=O)O,1.03,0.987
CC(=O)Oc1c(Cl)c(Cl)c(Cl)c(Cl)c1Cl,1.04,0.909
